Marburg entry inh – blocks Marburg virus binding to or entry into cells; 300,000 tested, 1.8% active; Marburg virus pseudotyped entry inhibition, cell reporter; Potency, µM (titrated, usually from 37.8 µM), most hits filed as inhibitors; AID 540276; calls by dose curve; tested in HEK293 cells
HCV inh – blocks hepatitis C virus | 340,000 tested, 3.4% active | Potency, µM (top dose mostly 41.8 µM), usual class: inhibitors | AID 651820 | Huh7.5.1 HCVcc-Cre infection, luciferase reporter, 44 h
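Reporter virus HCVcc-Cre (~0.5 moi) infects cells exposed to compound; seeding density 1,000 cells/well with 4 h settling beforehand. Luminescence, 15 sec read, taken 44 h post-infection following a 15 min RT substrate incubation.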
Lassa entry inh – blocks Lassa virus binding to or entry into cells; AID 540256; Lassa virus pseudotype entry inhibition, cell reporter; Potency, µM (top dose mostly 37.9 µM), usual class: inhibitors; 300,000 tested, 1.2% active; calls by dose curve; tested in HEK293 cells; note: nearly all actives have a fitted effect of over 50% in size
FMDV antiviral – blocks foot and mouth disease virus. FMDV antiviral cell-based qHTS. Potency, µM (top dose mostly 57.9 µM), hits mostly inhibitors. 410,000 tested, 1.2% active. AID 1159524; calls by dose curve; tested in HEK293T cells; note: read-out not given here; nearly all actives have a fitted effect of over 45% in size
Sm TGR block – blocks Schistosoma mansoni thioredoxin glutathione reductase; 360,000 tested, 3% active; purified TGR, DTNB reduction, TNB absorbance 405 nm; AID 485364; Potency, µM (doses to about 114 µM), usual class: inhibitors; Q962Y6; note: nearly all actives have a fitted effect of over 60% in size
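Kinetic colorimetric format: TGR-catalysed, NADPH-driven DTNB reduction monitored via TNB absorbance. Enzyme dispensed at 20 nM; compound exposure 15 min at room temperature before reaction start.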
RE007 growth inh – less growth of the S. pombe RE007 Vpr strain | S. pombe RE007 Vpr strain, BacTiter-Glo ATP luminescence, 24 h | Potency, µM (doses to about 92.2 µM), most hits filed as inhibitors | 360,000 tested, 0.21% active; active = well fitted falling curve with a large enough effect; inconclusive = small, poorly fitted or top-dose-only effect; inactive = no such curve, though single readings can be large or run the other way; note: nearly all actives have a fitted effect of over 50% in size
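Fission yeast strain RE007, carrying one chromosomally integrated HIV-1 vpr copy, was seeded at OD 0.01 in PMG+AL medium with 23 nL pinned compound. After 24 h at 30 °C and 99% humidity, viability was read by BacTiter-Glo luminescence.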
Each line names hits and unclear results; the compound was inactive in the other large screens; ! = a repeat was not active. Shown are actives, neighbours in structure and some others; about 7.2% of the full set was active somewhere. Unless noted, calls come from the whole dose curve; as a rule, active = well fitted curve in the direction sought with a large enough effect; inconclusive = small, poorly fitted or top-dose-only effect, or another doubt; inactive = no such curve, though single readings can be large; an effect the other way counts as inactive or inconclusive.

S=C1NC2=C(CCCC2)C2(CCCCC2)N1	none
CCNC(=S)NN=C1c2ccccc2-c2ccccc21	HCV inh 16µM, RE007 growth inh inconclusive
CCn1c(=O)n(-c2ccc3c(c2)OCO3)c2nc(-c3ccc(C(C)C)cc3)nc(C(N)=O)c21	Lassa entry inh inconclusive (no result: HCV inh, RE007 growth inh)
COc1ccc2[nH]c(C(=O)N3CCc4ccccc4C3)c(C)c2c1	HCV inh 11µM (no result: Marburg entry inh, Lassa entry inh)
O=S(=O)(c1ccccc1)N1CCN(c2nc(-c3cccs3)nc3ccccc23)CC1	none (no result: FMDV antiviral, RE007 growth inh)
CCOC(=O)C1CCCN(C(=O)c2cc3nc(-c4ccc5c(c4)OCO5)cc(C(F)(F)F)n3n2)C1 (configuration not stated)	Marburg entry inh inconclusive, Lassa entry inh inconclusive, FMDV antiviral 35µM
COc1ccc(C(C(=O)NCC2CCCO2)N(C(=O)Cn2nnc3ccccc32)c2ccccc2C(C)=O)cc1OC (configuration not stated)	none (no result: Lassa entry inh)
Cc1ccccc1-c1noc(-c2cc(C(C)C)[nH]n2)n1	none (no result: Marburg entry inh, HCV inh, RE007 growth inh)
CCOc1ccc(CNC(=O)CN2N=C(c3ccccc3)CCC2=O)cc1OC	Lassa entry inh inconclusive (no result: Marburg entry inh, HCV inh, RE007 growth inh)
O=C(/C=C/c1ccc(F)cc1)NCc1cccs1	Lassa entry inh inconclusive
O=S(=O)(c1ccc(Br)cc1)N1CCCN(Cc2cccc(F)c2)CC1	Marburg entry inh inconclusive
CCOCCCNC(=S)Nc1ccc2nc(N3CCCC3)cc(C)c2c1	Marburg entry inh inconclusive, HCV inh inconclusive, Sm TGR block 50µM
CC(Cc1ccccc1)NC(=O)NC(C)Cc1ccccc1 (configuration not stated)	Lassa entry inh inconclusive
COc1cc(CNCc2cc3cc(C)ccc3nc2-c2ccc(F)cc2)cc(OC)c1OC	none (no result: Marburg entry inh, HCV inh, Lassa entry inh, Sm TGR block, RE007 growth inh)
COc1cc2c(O)c3c(c(-c4ccc5c(c4)OCO5)c2cc1OC)C(=O)OC3	Marburg entry inh 2.31µM, HCV inh inconclusive, Lassa entry inh 3.66µM (no result: FMDV antiviral)
CCOc1ccc(/C=C/c2[nH]c(=O)[nH]c(=O)c2[N+](=O)[O-])cc1	Marburg entry inh inconclusive
Cc1nc(N2CCCC2)ncc1C(=O)NCc1cccc(Cl)c1	none (no result: Marburg entry inh, HCV inh, RE007 growth inh)
Cc1ccc(CNC(=O)CN2C(=O)COc3ccc(S(=O)(=O)Nc4ccccc4)cc32)cc1	none (no result: Marburg entry inh, HCV inh, RE007 growth inh)
COc1ccc(C(=O)N(Cc2cc(OC)c(OC)c(OC)c2)CC2CCCO2)cc1 (configuration not stated)	Lassa entry inh inconclusive (no result: HCV inh, RE007 growth inh)
CCc1ccc2[nH]c(=O)c(CN(Cc3ccc4c(c3)OCO4)Cc3nnnn3C3CCCC3)cc2c1	Marburg entry inh inconclusive, HCV inh inconclusive, Lassa entry inh 8.2µM, FMDV antiviral inconclusive
CC(C)NC(=O)C1(C)CSCC(=O)N1Cc1cccc(C(F)(F)F)c1 (configuration not stated)	none (no result: Marburg entry inh, HCV inh, Lassa entry inh, Sm TGR block)
COc1ccc(NC(=O)Cn2c(=O)n(Cc3ccco3)c(=O)c3sc4ccccc4c32)cc1OC	FMDV antiviral inconclusive (no result: HCV inh, RE007 growth inh)
Cc1ccc2cc(CN(Cc3ccccc3)Cc3nnnn3C3CCCC3)c(=O)[nH]c2c1	Marburg entry inh inconclusive, HCV inh inconclusive (no result: FMDV antiviral)
COc1ccc(-c2oc3cc(O[C@@H]4OC(CO)C(O)C(O)C4O)c(OC)c(O)c3c(=O)c2OC)cc1O (some centres not stated)	none (no result: Marburg entry inh, HCV inh, Lassa entry inh, Sm TGR block, RE007 growth inh)
Nc1cc(=O)[nH]c(SCc2ccc(Cl)cc2Cl)n1	HCV inh 3.2µM, FMDV antiviral inconclusive (no result: Marburg entry inh, Lassa entry inh)
COc1cc(/C=C/C(=O)O)cc(S(=O)(=O)NCc2ccco2)c1OC	Lassa entry inh inconclusive, Sm TGR block 32µM
O=[N+]([O-])c1cc(/C=N\Nc2nccs2)ccc1O	Sm TGR block 28µM (no result: Lassa entry inh, FMDV antiviral, RE007 growth inh)
O=[N+]([O-])c1cc(C=Nc2ccc3ccccc3c2)ccc1Br	Sm TGR block 45µM
COc1ccc(CSc2ccc(-c3nc4ccccn4c3NCc3ccccc3)cc2OC)cc1	HCV inh inconclusive, FMDV antiviral inconclusive (no result: Marburg entry inh, Lassa entry inh)
O=C(NCCSCc1ccc(Cl)cc1Cl)c1ccc(CN2CCOCC2)cc1	Marburg entry inh inconclusive, HCV inh 11µM, Lassa entry inh inconclusive, FMDV antiviral inconclusive

Compound activity from PubChem BioAssay.
